Lassa entry inh: Lassa virus entry inhibition. Potency, µM (titrated, usually from 37.9 µM), for the others: at the highest dose activity change, negative = inhibition, usual class: inhibitors. Lassa virus pseudotype entry inhibition, cell reporter. actives 1.2% (n = 300,000); calls by dose curve; tested in HEK293 cells; note: potency is the fitted concentration of half-maximal effect; nearly all actives have a fitted effect of over 50% in size
FMDV antiviral: blocks foot and mouth disease virus. AID 1159524. Potency, µM (highest dose often 57.9 µM), without a hit: at the highest dose activity change, negative = inhibition, most hits filed as inhibitors. actives 1.2% (n = 410,000). FMDV antiviral cell-based qHTS; calls by dose curve; tested in HEK293T cells; note: read-out not given here; potency is the fitted concentration of half-maximal effect; nearly all actives have a fitted effect of over 45% in size
HCV inhibitor: HCV inhibition; Huh7.5.1 HCVcc-Cre infection, luciferase reporter, 44 h; actives 3.4% (n = 340,000); Potency, µM (series often up to 41.8 µM), inactives show at the highest dose activity change, negative = inhibition, hits mostly inhibitors; note: potency is the fitted concentration of half-maximal effect
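Antiviral activity was scored by luciferase reporter output from cells infected with HCVcc-Cre (~0.5 moi) in presence of compound, 44 h infection period, cells seeded 1,000/well 4 h prior.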
Marburg entry inh: inhibitors of Marburg virus binding or cell entry; Marburg virus pseudotyped entry inhibition, cell reporter; Potency, µM (titrated, usually from 37.8 µM), for the others: at the top dose activity change, negative = inhibition, actives largely listed as inhibitors; actives 1.8% (n = 300,000); calls by dose curve; tested in HEK293 cells; note: potency is the fitted concentration of half-maximal effect
HCMV inh: inhibitors of human cytomegalovirus; AID 1259415; activity change, negative = inhibition, % at 57.5 µM; HFF cells, HCMV-luciferase reporter, 72 h; stronger effect = lower value; actives 4.5% (n = 410,000); in the data active = activity change below about -60%; inconclusive = no clear call, values can overlap the other calls; inactive = above about -39%
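Cell-based, HFFs, 1000 cells/well, 16 h 37C; cpds in DMSO + HCMV-luc, MOI 1 PFU/cell; 72 h 37C; OneGlo luminescence after 5 min RT; norm. to buffer vs Salinomycin 10uM.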
FBPA Giardia inh: inhibitors of Giardia lamblia fructose-1,6-bisphosphate aldolase; A8B2U2; purified Giardia FBPA; Potency, µM (series often up to 59.6 µM), for inactives: top-dose activity, negative = inhibition, actives largely listed as inhibitors; actives 0.71% (n = 290,000); AID 2451; note: potency is the fitted concentration of half-maximal effect; nearly all actives have a fitted effect of over 55% in size
Target sequence (A8B2U2 whole entry, looked up): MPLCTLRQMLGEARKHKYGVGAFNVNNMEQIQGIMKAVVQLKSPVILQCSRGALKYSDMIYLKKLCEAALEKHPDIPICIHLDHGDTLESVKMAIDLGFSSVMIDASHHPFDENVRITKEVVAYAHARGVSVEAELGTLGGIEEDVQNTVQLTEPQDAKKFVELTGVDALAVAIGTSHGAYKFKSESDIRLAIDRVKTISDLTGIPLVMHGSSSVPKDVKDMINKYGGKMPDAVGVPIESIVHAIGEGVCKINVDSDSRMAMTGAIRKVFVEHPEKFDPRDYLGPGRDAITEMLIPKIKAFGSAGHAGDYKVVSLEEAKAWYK
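Giardia FBPA (40 nM reagent) was preincubated 10 min at RT with compound (up to 57.5 uM final), then substrate plus GAPDH/TPI/NAD/arsenate coupling system with diaphorase/resazurin was added; resorufin fluorescence (525/598 nm) was read after 20 min.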
* hit, by the source's call; [ ] = remark or other dose. Most compounds without a hit are left out; they make up all but 8.3% or so of the library. Unless noted, calls come from the whole dose curve; as a rule, active = well fitted curve in the direction sought with a large enough effect; inconclusive = small, poorly fitted or top-dose-only effect, or another doubt; inactive = no such curve, though single readings can be large; an effect the other way counts as inactive or inconclusive. % is set by controls: 0 for no effect and ±100 for the full control effect.

CCN1/C(=C\C=C2\C(=O)N(c3ccccc3)C(=S)N2C)Sc2ccccc21 was read as Lassa entry inh inconclusive, FMDV antiviral inconclusive, HCV inhibitor -16%, Marburg entry inh 15%[46.1 µM], HCMV inh -64* and FBPA Giardia inh -18%.
CCn1c(=O)cc(OCC(=O)Nc2ccc(C)cn2)c2ccccc21 was read as Lassa entry inh -9%, FMDV antiviral 54%, HCV inhibitor -15%, Marburg entry inh 27%, HCMV inh -61* and FBPA Giardia inh -3%.
For Cc1c(Cl)cccc1NC(=S)NCCc1ccc(S(N)(=O)=O)cc1 the results were Lassa entry inh -12%[46.1 µM], FMDV antiviral -5%, HCV inhibitor 9%, Marburg entry inh inconclusive, HCMV inh -80* and FBPA Giardia inh 2%.
`Cn1nc(C(=O)NCc2cccc(Cl)c2)c2c1-c1ccccc1SC2` gave Lassa entry inh 5%[46.1 µM], FMDV antiviral 24%, Marburg entry inh -1%[46.1 µM] and HCMV inh inconclusive.
CCOC(=O)c1c(C)[nH]c(CCC(=O)NCc2ccccc2C)c1C was read as Lassa entry inh -3%[46.1 µM], FMDV antiviral 5% and HCMV inh 40.
`CCN(CCCC(=O)c1ccc(F)cc1)CCc1ccccc1` gave Lassa entry inh inconclusive, FMDV antiviral 3%, HCV inhibitor 19%, Marburg entry inh 3.5µM*, HCMV inh -9 and FBPA Giardia inh -30%.
For O=C(c1ccc2c3c(cccc13)CC2)C1CCCN(CC2CC2)C1 (centres undefined) the results were Lassa entry inh -24%, FMDV antiviral -14%, HCV inhibitor inconclusive, Marburg entry inh inconclusive, HCMV inh inconclusive and FBPA Giardia inh -1%.
CCOC(=O)C1=C(C)NC2=C(C(=O)CC(C)(C)C2)C1c1cccc(C)n1 (centres undefined) was read as Lassa entry inh -1%, FMDV antiviral 1%, HCV inhibitor -12%, Marburg entry inh 7%, HCMV inh -3 and FBPA Giardia inh 3%.
For CC(C)(c1ccccc1)c1ccc(OCC(O)CNC2CCN(Cc3ccccc3)CC2)cc1 (centres undefined) the results were FMDV antiviral inconclusive, HCV inhibitor 8.9µM*, Marburg entry inh inconclusive, HCMV inh -113* and FBPA Giardia inh -28%.
For S=C(NCCc1ccccc1)Nc1cnc2ccccc2c1 the results were FMDV antiviral 81%, HCV inhibitor 6%, HCMV inh -63* and FBPA Giardia inh -2%.
Screening CCOc1ccc(CNC(=O)CN2N=C(c3ccccc3)CCC2=O)cc1OC returned Lassa entry inh inconclusive, FMDV antiviral -8% and HCMV inh 6.
For CCCCCCC1=Cc2cc(OC)c(OC)cc2C(C2(C(=O)OCC)CCCC2=O)O1 (centres undefined) the results were FBPA Giardia inh 2%[12.9 µM].
`CCOC(=O)c1sc2nc(-c3cccnc3)ccc2c1N` gave Lassa entry inh 6.3µM*, FMDV antiviral -30%, HCV inhibitor -4%, Marburg entry inh inconclusive, HCMV inh -5 and FBPA Giardia inh -3%.
CCCCCCCCCCCCCCC/C=C/[C@@H](O)[C@H](NC(=O)CCCCCCCCCCCCC)OC (tested in a mixture with another compound) was read as Marburg entry inh inconclusive and FBPA Giardia inh -4%.
Screening CC1CCc2c(sc3ncnc(NCCCOC(C)C)c23)C1 (centres undefined) returned Lassa entry inh -11%, FMDV antiviral inconclusive, HCV inhibitor 10µM*, Marburg entry inh inconclusive, HCMV inh -37 and FBPA Giardia inh 1%.
Screening N#Cc1cc2ccncc2c2ccccc12 returned FMDV antiviral -5% and HCMV inh -39.
For Cc1ccccc1Cn1c2ccccc2c2cnn(CC(=O)NCCCc3ccccc3)c(=O)c21 the results were Lassa entry inh -23%[46.1 µM], FMDV antiviral -21%, Marburg entry inh 24%[46.1 µM] and HCMV inh -81*.
`CCCCCCn1c(=O)[nH]c2c(c1=O)CCC2` gave Lassa entry inh -15%[46.1 µM], FMDV antiviral 0%, HCV inhibitor -5%, Marburg entry inh 6%[46.1 µM], HCMV inh 19 and FBPA Giardia inh -1%.
`COC(=O)c1cc2c(ccn2-c2ccc(F)cc2)n1C(C)C` gave Lassa entry inh 0%, FMDV antiviral -15%, HCV inhibitor -30%, Marburg entry inh 11% and HCMV inh -1.

Screening data: PubChem BioAssay, National Center for Advancing Translational Sciences (NCATS)
